Screens deposited in PubChem by National Center for Advancing Translational Sciences (NCATS).
Shown are actives, neighbours in structure and some others; about 10% of the full set was active somewhere.
CtBP-E1A blk: inhibitors of CtBP/E1A interaction; AlphaScreen GST-E1A/His-CtBP binding, 1536-well; stronger effect = lower value; activity change, % (test concentration not listed); 340,000 tested, 0.49% active; AID 651724; in the data active means activity change below about -65%; inconclusive means mostly about -30% to -63%; further: on the % scale 0 is the no-effect control and ±100 the full control effect
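AlphaScreen with 125 nM GST-E1A and 125 nM His-CtBP (5X stocks) in Tris pH 8.0, 300 mM NaCl, BSA, Tween 20, TCEP. Compounds preincubated 2 h at 37 deg C, then glutathione donor/nickel acceptor beads added for 1 h at 37 deg C in dark.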
HP1b binding inh: HP1-beta chromodomain-methylated histone interaction inhibition; P83916; AlphaScreen HP1-beta / biotin-H3K9me3 peptide binding; Potency, µM (highest dose often 114 µM), inactives show top-dose activity change, negative = inhibition, usual class: inhibitors; 390,000 tested, 0.56% active; AID 540317; further: potency means the concentration at half of the fitted maximal effect; nearly all actives have a fitted effect of over 70% in size
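AlphaScreen: HP1-beta (50 nM) preformed 30 min with biotin-H3(1-18)K9me3 peptide (50 nM) in PBS pH 7.4, 0.01% Tween-20. Compound added for 30 min at RT, then streptavidin donor/nickel chelate acceptor beads (10 ug/mL) for 30 min.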
JMJD2A Tudor: JMJD2A Tudor domain (human) inhibition | AlphaScreen JMJD2A-Tudor / H3K4me3 peptide binding | Potency, µM (titrated, usually from 114 µM), inactives show at the highest dose activity change, negative = inhibition, actives largely listed as inhibitors | 390,000 tested, 4.4% active; further: potency means the concentration at half of the fitted maximal effect; on the % scale 0 is the no-effect control and ±100 the full control effect; nearly all actives have a fitted effect of over 50% in size
BAZ2B block: blocks human BAZ2B. AlphaScreen BAZ2B-H3K14Ac peptide displacement. Q9UIF8. 360,000 tested, 4.4% active. Potency, µM (highest dose often 114 µM), for inactives: top-dose activity change, negative = inhibition, most hits filed as inhibitors; further: potency means the concentration at half of the fitted maximal effect; on the % scale 0 is the no-effect control and ±100 the full control effect; nearly all actives have a fitted effect of over 60% in size
Target sequence (Q9UIF8 whole entry, looked up): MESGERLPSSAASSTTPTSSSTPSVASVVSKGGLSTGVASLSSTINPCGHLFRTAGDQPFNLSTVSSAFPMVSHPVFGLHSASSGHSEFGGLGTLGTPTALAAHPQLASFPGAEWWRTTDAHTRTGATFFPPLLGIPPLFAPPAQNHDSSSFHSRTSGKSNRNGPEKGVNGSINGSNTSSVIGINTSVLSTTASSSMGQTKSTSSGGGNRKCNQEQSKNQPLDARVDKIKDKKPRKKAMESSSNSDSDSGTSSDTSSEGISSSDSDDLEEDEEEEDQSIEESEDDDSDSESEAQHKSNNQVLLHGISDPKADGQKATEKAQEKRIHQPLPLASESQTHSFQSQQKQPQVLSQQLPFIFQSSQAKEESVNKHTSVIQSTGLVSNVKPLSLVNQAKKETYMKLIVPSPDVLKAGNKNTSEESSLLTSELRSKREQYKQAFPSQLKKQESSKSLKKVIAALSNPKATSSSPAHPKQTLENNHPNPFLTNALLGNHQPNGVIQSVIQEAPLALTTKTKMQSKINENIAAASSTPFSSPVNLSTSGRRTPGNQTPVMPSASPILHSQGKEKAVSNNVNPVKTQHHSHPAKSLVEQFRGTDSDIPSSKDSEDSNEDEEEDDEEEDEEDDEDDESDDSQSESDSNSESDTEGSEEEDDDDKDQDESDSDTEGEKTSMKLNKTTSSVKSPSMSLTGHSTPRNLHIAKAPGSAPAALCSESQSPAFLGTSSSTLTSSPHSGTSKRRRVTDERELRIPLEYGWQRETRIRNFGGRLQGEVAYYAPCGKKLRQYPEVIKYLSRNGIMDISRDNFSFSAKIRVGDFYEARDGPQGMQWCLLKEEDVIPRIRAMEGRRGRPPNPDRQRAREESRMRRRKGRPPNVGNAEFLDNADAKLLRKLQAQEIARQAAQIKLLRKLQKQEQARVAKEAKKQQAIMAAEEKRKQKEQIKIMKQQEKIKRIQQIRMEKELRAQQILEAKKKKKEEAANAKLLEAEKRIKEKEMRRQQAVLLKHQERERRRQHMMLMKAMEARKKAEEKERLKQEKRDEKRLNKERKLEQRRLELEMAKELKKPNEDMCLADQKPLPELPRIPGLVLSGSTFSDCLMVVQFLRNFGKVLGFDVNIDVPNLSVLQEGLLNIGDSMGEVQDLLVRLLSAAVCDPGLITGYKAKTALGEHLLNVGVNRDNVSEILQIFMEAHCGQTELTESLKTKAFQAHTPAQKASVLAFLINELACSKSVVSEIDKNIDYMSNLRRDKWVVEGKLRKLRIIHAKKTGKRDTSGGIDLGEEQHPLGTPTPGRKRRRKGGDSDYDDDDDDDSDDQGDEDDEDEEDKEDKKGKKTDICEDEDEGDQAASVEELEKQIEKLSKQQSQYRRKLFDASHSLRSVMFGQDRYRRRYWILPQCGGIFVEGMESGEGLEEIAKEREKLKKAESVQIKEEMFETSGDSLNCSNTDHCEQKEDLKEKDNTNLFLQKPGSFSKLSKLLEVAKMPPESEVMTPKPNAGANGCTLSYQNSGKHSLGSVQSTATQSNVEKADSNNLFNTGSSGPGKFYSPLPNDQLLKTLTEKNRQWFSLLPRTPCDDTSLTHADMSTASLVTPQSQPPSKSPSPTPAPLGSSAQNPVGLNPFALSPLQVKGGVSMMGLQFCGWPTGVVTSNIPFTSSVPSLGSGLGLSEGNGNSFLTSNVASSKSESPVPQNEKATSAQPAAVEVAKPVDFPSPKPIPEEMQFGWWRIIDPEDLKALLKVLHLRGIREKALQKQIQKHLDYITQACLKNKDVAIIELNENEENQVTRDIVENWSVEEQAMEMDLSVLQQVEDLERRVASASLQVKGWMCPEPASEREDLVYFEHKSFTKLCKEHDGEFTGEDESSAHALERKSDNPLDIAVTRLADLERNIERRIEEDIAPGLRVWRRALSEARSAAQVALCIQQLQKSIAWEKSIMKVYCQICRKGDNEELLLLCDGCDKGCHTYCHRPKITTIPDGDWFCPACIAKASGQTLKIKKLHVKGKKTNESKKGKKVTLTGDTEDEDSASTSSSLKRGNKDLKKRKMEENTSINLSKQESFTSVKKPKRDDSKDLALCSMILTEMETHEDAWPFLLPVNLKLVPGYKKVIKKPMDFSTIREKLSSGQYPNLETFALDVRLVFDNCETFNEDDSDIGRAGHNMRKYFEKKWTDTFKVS
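Inhibition is scored as reduced AlphaScreen emission. The BAZ2B/b-H3(5-23)K14Ac complex (50 nM each) in PBS pH 7.4, 0.01% Tween-20 meets compound (up to 110 uM) for 30 min at RT before bead addition.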
G9a block: blocks human histone lysine methyltransferase G9a; AID 504332; Potency, µM (doses to about 102 µM), without a hit: at the top dose activity, negative = inhibition, actives largely listed as inhibitors; G9a H3K9 monomethylation, AlphaScreen, 2 h; 350,000 tested, 8.8% active; Q96KQ7; further: potency means the concentration at half of the fitted maximal effect; on the % scale 0 is the no-effect control and ±100 the full control effect; nearly all actives have a fitted effect of over 75% in size
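Signal arises when biotinylated H3K9 peptide, once monomethylated, bridges streptavidin donor and antibody-captured acceptor beads. Enzyme at 20 nM was preincubated 15 min with test compounds; peptide 500 nM and SAM 20 uM then reacted for 2 h.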
Six1-Eya2 inh: blocks human Six1 binding to Eya2. AlphaScreen GST-Six1/His-Eya2 binding, biochemical; stronger effect = lower value. activity change, % (test concentration not listed). 360,000 tested, 0.56% active. AID 651725; in the data active means activity change below about -65%; inconclusive means mostly about -30% to -63%; further: on the % scale 0 is the no-effect control and ±100 the full control effect
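Compounds are tested against tagged Six1 and Eya2 proteins bridged by glutathione donor and nickel acceptor beads; after a one-hour incubation at 37 °C without light, AlphaScreen emission is recorded.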
Numbers without * were called inactive; [ ] = another dose, or the depositor's remark. Unless noted, the call rests on the fitted dose curve; in most records, active means well fitted inhibition curve with a large enough effect; inconclusive means small, poorly fitted or top-dose-only effect; inactive means no such curve, though single readings can be large or run the other way.

`COc1cc(N=c2ssnc2Cl)cc(OC)c1OC` gave CtBP-E1A blk -0.8, HP1b binding inh 28.0%, JMJD2A Tudor inconclusive, BAZ2B block 28.2µM*, G9a block inconclusive and Six1-Eya2 inh 4.4.
`CC(=O)Nc1ccc(S(=O)(=O)N(C)CC(=O)OCC(=O)N2CCc3ccccc32)cc1` gave CtBP-E1A blk 3.5, HP1b binding inh 33.4%, JMJD2A Tudor 5.0%, BAZ2B block 2.1%, G9a block 50.1µM* and Six1-Eya2 inh -2.6.
`CC(C)Sc1nnc(NC(=O)c2ccco2)s1` gave CtBP-E1A blk 8.8, HP1b binding inh 52.4%, JMJD2A Tudor -6.8%, BAZ2B block -24.4%, G9a block 25.1µM* and Six1-Eya2 inh 3.6.
Screening S=C(NCc1ccccc1)Nc1cccc2cnccc12 returned CtBP-E1A blk 0.0, HP1b binding inh -9.9%, JMJD2A Tudor -11.3%, BAZ2B block -22.8%, G9a block 22.4µM* and Six1-Eya2 inh 6.2.
Screening CCC(C(=O)O)N1C(=O)/C(=C/c2cccn2C)SC1=S (stereo not given) returned CtBP-E1A blk -10.4, HP1b binding inh -2.7%, JMJD2A Tudor -34.3%, BAZ2B block inconclusive, G9a block inconclusive and Six1-Eya2 inh 1.6.
`CC(=O)OCCCNc1cc(SCc2ccco2)c2nonc2c1[N+](=O)[O-]` gave CtBP-E1A blk -10.8, HP1b binding inh inconclusive, JMJD2A Tudor 50.1µM*, BAZ2B block inconclusive, G9a block inconclusive and Six1-Eya2 inh inconclusive.
For O=c1c2ccccc2cnn1Cc1n[nH]c(=S)n1-c1cc(Cl)cc(Cl)c1 the results were CtBP-E1A blk -5.2, HP1b binding inh 21.3%, JMJD2A Tudor 25.1µM*, BAZ2B block -34.2%, G9a block 0.398µM* and Six1-Eya2 inh 5.8.
For O=S(=O)(Nc1cc(Sc2ncn[nH]2)c(O)c2ccccc12)c1ccccc1 the results were CtBP-E1A blk -19.7, HP1b binding inh 3.55µM*, JMJD2A Tudor 3.55µM*, BAZ2B block 28.2µM*, G9a block 1.41µM* and Six1-Eya2 inh 4.5.
COc1ccc(C)cc1S(=O)(=O)N1CCN(c2cccc(Cl)c2)CC1 was read as HP1b binding inh 26.4%, JMJD2A Tudor -3.7%, BAZ2B block -9.9% and G9a block 0.9%[59 µM].
FC(F)Oc1ccc(C2N=C(c3ccccc3)NO2)cc1 (stereo not given) was read as CtBP-E1A blk 8.7, HP1b binding inh 48.2%, JMJD2A Tudor -6.1%, BAZ2B block -1.8%, G9a block -11.9% and Six1-Eya2 inh 3.5.
`C=CCc1cc(Cl)ccc1OCCCNC(C)C` gave CtBP-E1A blk 8.7, HP1b binding inh inconclusive, JMJD2A Tudor 31.6µM*, BAZ2B block 56.2µM*, G9a block 8.91µM* and Six1-Eya2 inh 14.9.
Screening O=C(CSc1nccn1Cc1ccccc1)Nc1ccc2c(c1)OCCO2 returned HP1b binding inh -2.0%[57 µM], JMJD2A Tudor -32.9%, BAZ2B block inconclusive and G9a block -6.6%[59 µM].
For CC(=O)N1CCN(c2ccc(NCc3cccs3)cc2)CC1 the results were CtBP-E1A blk -4.5, HP1b binding inh -32.5%, JMJD2A Tudor -19.8%[11.4 µM], BAZ2B block inconclusive, G9a block 6.31µM* and Six1-Eya2 inh -12.7.
For C[C@H](NC(=O)c1nc[nH]c1C(=O)NCCCCCN)C(=O)OC(C)(C)C the results were HP1b binding inh 12.5%, JMJD2A Tudor 56.2µM*, BAZ2B block 50.1µM*, G9a block 22.6%[2.33 µM] and Six1-Eya2 inh -1.1.
COc1cccc(NS(=O)(=O)c2ccc3[nH]cc(C(=O)N(C)Cc4ccco4)c(=O)c3c2)c1 was read as CtBP-E1A blk -8.7, HP1b binding inh -21.8%, JMJD2A Tudor inconclusive, BAZ2B block -36.9%, G9a block -21.7% and Six1-Eya2 inh -9.6.
For COc1cc(OC)c2c3c(c(C4CCCCC4)nc2c1)CCC3 the results were CtBP-E1A blk -9.8, HP1b binding inh 38.4%, JMJD2A Tudor 14.7% and Six1-Eya2 inh -0.4.
Screening COc1cc(C(=O)OCCNC(=O)c2cccnc2)cc(OC)c1OC returned CtBP-E1A blk -3.6, HP1b binding inh 14.0%, JMJD2A Tudor inconclusive and Six1-Eya2 inh -1.0.
For Cc1ccc(/C(O)=C2/C(=O)C(=O)N(c3ccccn3)C2c2cccc([N+](=O)[O-])c2)cc1 (stereo not given) the results were CtBP-E1A blk 2.2, HP1b binding inh 2.6%, JMJD2A Tudor -21.0%, BAZ2B block -36.7%, G9a block 35.5µM* and Six1-Eya2 inh -0.3.
Screening Cc1cc(F)ccc1-c1cc(C(=O)NCc2ccco2)[nH]n1 returned CtBP-E1A blk 1.3 and Six1-Eya2 inh -4.7.
Screening CN1C=CC=C/C1=C1\SC(=S)N(N)C1=O returned CtBP-E1A blk 1.0, HP1b binding inh 29.8%, JMJD2A Tudor 0.7%, BAZ2B block -26.9%, G9a block 28.2µM* and Six1-Eya2 inh -0.2.
O=C(NCCN1C(=O)S/C(=C\c2ccc(F)cc2)C1=O)c1cccc(S(=O)(=O)N2CCOCC2)c1 was read as CtBP-E1A blk 1.3, HP1b binding inh 40.3%, JMJD2A Tudor -22.0%, BAZ2B block -5.2%, G9a block -1.3%[59 µM] and Six1-Eya2 inh -5.8.
For Cc1ccc2oc(=O)c3cc(C(=O)NCCCOC(C)C)sc3c2c1 the results were HP1b binding inh 17.8%, JMJD2A Tudor -17.2%, BAZ2B block -2.0% and G9a block -40.1%[59 µM].
`Cc1ccc(NC(=O)CN(C)S(=O)(=O)c2ccc3c(c2)CCC(=O)N3)c(C)c1` gave HP1b binding inh 25.3%, JMJD2A Tudor -11.8%, BAZ2B block -12.8% and G9a block 5.4%[59 µM].
`COc1ccc(-c2n[nH]c(=S)n2/N=C/c2cccn2C)cc1` gave HP1b binding inh inconclusive, JMJD2A Tudor 6.31µM*, BAZ2B block -35.3%, G9a block 1.12µM* and Six1-Eya2 inh -13.8.
COc1ccc(NC(=O)c2cc(C)cc(C)c2)cc1S(=O)(=O)N1CCCCC1 was read as CtBP-E1A blk 0.2, HP1b binding inh 30.7%, JMJD2A Tudor -8.1%, BAZ2B block -18.1%, G9a block -41.6%[12.7 µM] and Six1-Eya2 inh -3.9.
`CCOC(=O)c1cnc2c(N=Nc3ccccc3)c(N)nn2c1N` gave CtBP-E1A blk -3.0, HP1b binding inh 5.4%, JMJD2A Tudor -27.9%, BAZ2B block 10.6%[57.1 µM], G9a block 0.7% and Six1-Eya2 inh -1.6.
